Assay outcomes as filed in PubChem BioAssay.
Giardia FBPA inh: Giardia lamblia aldolase inhibition; Potency, µM (highest dose often 59.6 µM), hits mostly inhibitors; purified Giardia FBPA; hit rate 0.71% among 290,000; AID 2451; note: nearly all actives have a fitted effect of over 55% in size
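Giardia FBPA (40 nM reagent) was preincubated 10 min at RT with compound (up to 57.5 uM final), then substrate plus GAPDH/TPI/NAD/arsenate coupling system with diaphorase/resazurin was added; resorufin fluorescence (525/598 nm) was read after 20 min.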
Shiga toxin inh: Shiga toxin inhibition; Vero cells, Shiga toxin protein synthesis inhibition reporter; inhibition, % at 38.7 µM; hit rate 9.2% among 290,000; AID 2315; in the data active = inhibition mostly above about 28%, no sharp cut-off; inactive = mostly below about 43%
LmPK inhibitor: LmPK (Leishmania mexicana) enzyme inhibition; AID 1721; Q27686; hit rate 0.37% among 290,000; purified LmPK, Kinase-Glo ATP luminescence, 1 h; Potency, µM (highest dose often 57.5 µM), actives largely listed as inhibitors
Target sequence (Q27686 whole entry, looked up): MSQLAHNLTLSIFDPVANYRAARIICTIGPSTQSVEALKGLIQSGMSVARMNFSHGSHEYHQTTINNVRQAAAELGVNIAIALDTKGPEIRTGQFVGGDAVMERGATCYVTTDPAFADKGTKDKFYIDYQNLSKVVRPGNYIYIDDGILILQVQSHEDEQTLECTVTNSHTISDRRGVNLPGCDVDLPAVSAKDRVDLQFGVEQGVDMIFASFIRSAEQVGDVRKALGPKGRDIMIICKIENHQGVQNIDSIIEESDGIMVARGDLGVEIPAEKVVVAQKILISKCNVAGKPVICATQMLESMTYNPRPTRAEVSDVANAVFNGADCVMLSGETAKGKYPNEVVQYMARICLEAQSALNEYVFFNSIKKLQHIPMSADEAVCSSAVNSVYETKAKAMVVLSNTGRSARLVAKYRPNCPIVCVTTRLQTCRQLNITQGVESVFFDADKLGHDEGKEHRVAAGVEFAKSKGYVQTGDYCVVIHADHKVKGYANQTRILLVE
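In 50 mM imidazole pH 7.2 with 7 mM MgCl2, LmPK (0.1 nM) turned over PEP (0.5 mM) and ADP (0.1 mM) for 1 h at room temperature. Luciferase read-out of ATP.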
RE007 growth inh: less growth of the S. pombe RE007 Vpr strain | S. pombe RE007 Vpr strain, BacTiter-Glo ATP luminescence, 24 h | Potency, µM (top dose mostly 92.2 µM), usual class: inhibitors | hit rate 0.21% among 360,000 | AID 651644; active = well fitted falling curve with a large enough effect; inconclusive = small, poorly fitted or top-dose-only effect; inactive = no such curve, though single readings can be large or run the other way; note: nearly all actives have a fitted effect of over 50% in size
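Fission yeast RE007 carrying one integrated HIV-1 vpr copy, seeded at OD 0.01 in PMG+AL medium with 23 nL pinned compound. Grown 24 h at 30 degrees; viability read by BacTiter-Glo luminescence after 5 min.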
Tb PYK inh: inhibitors of Trypanosoma brucei pyruvate kinase; TbPYK enzyme, Kinase-Glo Plus ATP luminescence, 45 min; Potency, µM (doses to about 76.8 µM), actives largely listed as inhibitors; hit rate 0.12% among 410,000; note: nearly all actives have a fitted effect of over 50% in size
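Activity of T. brucei pyruvate kinase was followed by Kinase-Glo Plus luminescence after the enzyme reacted 45 min at room temperature with 130 uM ADP (final) and substrate. Test compounds were added before ADP at multiple concentrations.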
Cycloheximide cs: counter-screen for Shiga toxin inhibitors: cycloheximide protein synthesis inhibition. hit rate 12% among 300,000. max response, %. cell reporter, cycloheximide protein synthesis inhibition counterscreen. AID 2314; in the data active = max response mostly above about 13%, no sharp cut-off; inactive = mostly below about 14%; note: read at 38.3 µM for the half of the compounds with a filed dose
Hits are given with their value; i = inactive; ? = inconclusive; nt = no result shown; + = active, no number; ! = a repeat was not active; [ ] = another dose, or the depositor's remark. Only a selection was taken, and hits are over-represented in it overall. Unless noted, calls come from the whole dose curve; as a rule, active = well fitted curve in the direction sought with a large enough effect; inconclusive = small, poorly fitted or top-dose-only effect, or another doubt; inactive = no such curve, though single readings can be large; an effect the other way counts as inactive or inconclusive.

SMILES	Giardia FBPA inh	Shiga toxin inh	LmPK inhibitor	RE007 growth inh	Tb PYK inh	Cycloheximide cs
Nc1nc(O)c(N=Nc2ccc(S(N)(=O)=O)cc2)c(=O)[nH]1	i	i	i	i	i	i
Cc1nnc(SCC(=O)NC(C)(C)C)n1CCc1ccccc1	i	i	i	i	i	10.9
Cc1ccccc1NC(=O)CN1CCN(C(=O)c2ccco2)CC1	nt	i	i	i	i	i
O=C(CSCc1ccccc1)Nc1ccc(F)c(F)c1	i	73	i	i	i	47
Cc1ccc(NC(=O)c2ccccc2)cc1OC(=O)c1ccccc1	i	i	i	i	?	13
COc1cccc([C@@H]2Oc3ccc(Br)cc3[C@H](O)[C@H]2O)c1	i	nt	nt	nt	nt	nt
O=C(Nc1nsc(-c2ccccc2)n1)c1ccc(F)cc1	i	74	i	i	i	32
CC1Cc2ccccc2N1C(=O)c1ccc2snnc2c1 (stereo unspecified)	i	i	i	i	i	i
COc1ccc(Cl)cc1C(=O)C1CCCN(Cc2cnc(C)s2)C1 (stereo unspecified)	i	53	i	i	i	17
CCCCCCCCOc1c(OC)cc(/C=C/C(=O)N2CCN(c3ccc(C)c(C)c3)CC2)cc1OC	i	i	nt	nt	nt	i
O=C(CCc1nc2ccccc2[nH]1)Nc1ccc2c(c1)OCO2	i	106.6	i	i	i	19.0
CCOc1ccc(-c2cn(-c3ccccc3OC)c(=S)[nH]2)cc1	i	52	i	i	i	18
O=C(CNC(=O)c1sc2ccccc2c1Cl)NCc1ccc(F)cc1	nt	nt	nt	i	i	nt
CCOC(=O)c1nn(-c2ccc(F)cc2)cc1O	i	115	i[11.5 µM]	i	i	52
Cc1cc(C)c(-c2csc(NC(=O)C3=COCCO3)n2)cc1C	nt	nt	nt	13µM	i	nt
CC(=O)c1ccc(N2CCN(C(=O)c3ccc(-c4ccccc4)cc3)CC2)cc1	i	i	i	i	i	i
COc1ccc(C2Nc3ccccc3C(=O)N2Cc2ccco2)cc1CN1C(=O)c2ccccc2C1=O (stereo unspecified)	i	43!	i	i	i	i
FC(F)Oc1ccc(/C=N/N2CCCCC2)c(OC(F)F)c1	i	79	i	nt	nt	32
COC(=O)N/N=C/c1cn(CCOc2ccc(OC)cc2)c2ccccc12	i	i	i	i	i	i
CC(=O)N1CCc2c(sc3c2c(=O)n(-c2ccc(C)cc2)c(=O)n3Cc2ccccc2C)C1	nt	nt	nt	nt	i	nt
O=C(Nc1ccc(F)c(F)c1)c1cc(S(=O)(=O)NCc2ccc3c(c2)OCO3)ccc1F	nt	nt	nt	nt	i	nt
CCCn1c(COc2ccccc2OC)nc2ccccc21	i	nt	i	i	i	14
COc1cccc(C2c3[nH]c4ccccc4c3C[C@H]3C(=O)N(CCCOC(C)C)CC(=O)N23)c1 (stereo partly specified)	i	i	i	i	i	i
CCc1ccc(C(=O)NNC(=O)c2cc(S(=O)(=O)N(C)C)ccc2N2CCCC2)cc1	nt	i	i	i	i	i
Cc1ccc(OCC(=O)NC2=NCCS2)cc1	i	i	i	i	i	24.7
SMILES	Giardia FBPA inh	Shiga toxin inh	LmPK inhibitor	RE007 growth inh	Tb PYK inh	Cycloheximide cs
COc1ccc2cc3c(N)c(C(=O)N4CCCC4)sc3nc2c1	i	101	i	?	i	69
Cc1cccc(C(=O)Nc2ccc(C(=O)c3ccncc3)cc2)c1	nt	nt	nt	i	i	nt
COc1ccccc1/C=C/C=C1\Oc2c(ccc(O)c2CN2CCN(CCO)CC2)C1=O	i	+	i	i	i	32
COc1ccc(Cn2c(CCC(=O)NCc3cccc(Cl)c3)nc3cccnc32)cc1	nt	nt	nt	nt	i	nt
CC(C)(C)n1cnc2cc(NCc3ccccc3Cl)ccc21	nt	nt	nt	nt	i	nt
O=C(NC(=S)Nc1ncccn1)c1ccc(Cl)cc1Cl	?	127	i	i	i	30
NC(c1csc(Nc2nccc(C(F)(F)F)n2)n1)C1CCCCC1 (stereo unspecified)	nt	nt	nt	i[18.4 µM]	i	nt
COC(=O)C1CN(C(=O)COc2cccc(C)c2C)c2ccccc2O1 (stereo unspecified)	i	i	i	i	i	26.1
CN(CC(=O)Nc1c(Cl)cccc1Cl)C(=O)CCNS(=O)(=O)c1ccccc1C(F)(F)F	nt	nt	nt	i	i	nt
O=C(NC(=S)NNC(=O)c1ccccc1O)c1cccnc1	i	51.0	i	i	i	i
Cc1cnc(NC(=O)Cc2c[nH]c3ccccc23)s1	i	i	i	i	i	67.1
